Measured values reported in PubChem BioAssay (NCI).
About 83,000 compounds went through this panel and 20% of them were active in at least one assay; those are over-represented in the sample as a whole.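 Interpretation: 100, growth as untreated; towards 0, rising growth inhibition; 0, no net growth; 0 to -100, cell death. Compounds scoring below 10 were considered active.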 Active and inactive are the calls of the source.

Legend:
Assay in all cases: NCI-60 one-dose screen, 48 h (100 = growth as untreated, 0 = no growth, -100 = all killed)
Settings in all cases: 10 µM
NCI-H23 lung = tested on: NCI-H23 lung
NCI-H226 lung = tested on: NCI-H226 lung
NCI-H322M lung = tested on: NCI-H322M lung
HOP-62 NSCLC = tested on: HOP-62 NSCLC
NCI-H460 lung = tested on: NCI-H460 lung
HOP-92 NSCLC = tested on: HOP-92 NSCLC
A549/ATCC NSCLC = tested on: A549/ATCC NSCLC
786-0 renal = tested on: 786-0 renal
COLO 205 colon = tested on: COLO 205 colon
NCI-H522 lung = tested on: NCI-H522 lung

Measured: growth

C=CCNc1nnc(C)s1
inactive: NCI-H23 lung 98.1% | NCI-H226 lung 99.8% | NCI-H322M lung 96.7% | HOP-62 NSCLC 98.8% | NCI-H460 lung 115% | HOP-92 NSCLC 83% | A549/ATCC NSCLC 116% | 786-0 renal 94.9% | COLO 205 colon 122%

CCCC1(c2ccccc2)NC(=O)NC1=O (stereo not drawn)
inactive: NCI-H23 lung 110% | NCI-H226 lung 97% | NCI-H322M lung 124% | HOP-62 NSCLC 102% | NCI-H460 lung 109% | HOP-92 NSCLC 78.4% | A549/ATCC NSCLC 119% | COLO 205 colon 114%

Cc1nc2ccccc2c(C(=O)O)c1O
inactive: NCI-H23 lung 104% | NCI-H226 lung 91% | NCI-H322M lung 117% | HOP-62 NSCLC 88.3% | NCI-H460 lung 110% | NCI-H522 lung 104% | A549/ATCC NSCLC 103% | 786-0 renal 103%

OCCN1CCOCC1
inactive: NCI-H23 lung 115% | NCI-H226 lung 112% | NCI-H322M lung 125% | HOP-62 NSCLC 104% | NCI-H460 lung 104% | HOP-92 NSCLC 115% | A549/ATCC NSCLC 104% | COLO 205 colon 119%

O=C1Cc2ccccc2C(=O)O1
inactive: NCI-H23 lung 107% | NCI-H226 lung 108% | NCI-H322M lung 110% | HOP-62 NSCLC 108% | NCI-H460 lung 108% | HOP-92 NSCLC 92% | A549/ATCC NSCLC 110% | COLO 205 colon 123%

c1cc2cccc3c4cccc5cccc(c(c1)c23)c54
inactive: NCI-H23 lung 101% | NCI-H226 lung 98.8% | NCI-H322M lung 119% | HOP-62 NSCLC 97.7% | NCI-H460 lung 109% | HOP-92 NSCLC 89.6% | A549/ATCC NSCLC 125% | COLO 205 colon 104%

OC1CCCc2ccccc21 (stereo not drawn)
inactive: NCI-H23 lung 104% | NCI-H226 lung 104% | NCI-H322M lung 89.6% | HOP-62 NSCLC 104% | NCI-H460 lung 101% | HOP-92 NSCLC 112% | A549/ATCC NSCLC 51.3% | 786-0 renal 103% | COLO 205 colon 115%

CCOC(=O)C(CCC(C)C)C(=O)OCC
inactive: NCI-H23 lung 103% | NCI-H226 lung 98.2% | NCI-H322M lung 112% | HOP-62 NSCLC 105% | NCI-H460 lung 106% | HOP-92 NSCLC 93.6% | A549/ATCC NSCLC 102% | 786-0 renal 113% | COLO 205 colon 110%

O=C1OC(c2ccc(F)cc2)CC1CN1CCOCC1 (stereo not drawn)
inactive: NCI-H23 lung 98.8% | NCI-H226 lung 107% | NCI-H322M lung 102% | HOP-62 NSCLC 101% | NCI-H460 lung 108% | HOP-92 NSCLC 94.5% | A549/ATCC NSCLC 100% | 786-0 renal 105% | COLO 205 colon 93.1%

CCCCC1(CC)COC(CCC)OC1 (stereo not drawn)
inactive: NCI-H23 lung 111% | NCI-H226 lung 98% | NCI-H322M lung 117% | HOP-62 NSCLC 95.9% | NCI-H460 lung 115% | HOP-92 NSCLC 79.7% | A549/ATCC NSCLC 103% | COLO 205 colon 114%

O=[N+]([O-])c1ccc(N=Nc2ccccc2)cc1
inactive: NCI-H23 lung 90.4% | NCI-H226 lung 89.4% | NCI-H322M lung 80% | HOP-62 NSCLC 96.4% | NCI-H460 lung 120% | NCI-H522 lung 81.1% | A549/ATCC NSCLC 89% | 786-0 renal 92%

O=S(=O)(O)c1ccc(O)c2ccccc12
inactive: NCI-H23 lung 93.4% | NCI-H226 lung 102% | NCI-H322M lung 110% | HOP-62 NSCLC 107% | NCI-H460 lung 115% | HOP-92 NSCLC 98.8% | A549/ATCC NSCLC 118% | 786-0 renal 101% | COLO 205 colon 121%

O=C(Nc1ccccc1)OCCc1ccccc1
inactive: NCI-H23 lung 108% | NCI-H226 lung 103% | NCI-H322M lung 116% | HOP-62 NSCLC 103% | NCI-H460 lung 103% | HOP-92 NSCLC 82.5% | A549/ATCC NSCLC 102% | 786-0 renal 97.2% | COLO 205 colon 119%

CC(C)C1CCCCC1O (stereo not drawn)
inactive: NCI-H23 lung 95.4% | NCI-H226 lung 112% | NCI-H322M lung 124% | HOP-62 NSCLC 102% | NCI-H460 lung 109% | HOP-92 NSCLC 101% | COLO 205 colon 108%

Nc1ncnc2[nH]ncc12
active: NCI-H322M lung 0.523% | HOP-92 NSCLC -21.4%
inactive: NCI-H23 lung 17.7% | NCI-H226 lung 34.8% | HOP-62 NSCLC 20.9% | NCI-H460 lung 12.3% | A549/ATCC NSCLC 23% | COLO 205 colon 10.8%

CCCOC(=O)C(O)c1ccccc1 (stereo not drawn)
inactive: NCI-H23 lung 106% | NCI-H226 lung 105% | NCI-H322M lung 132% | HOP-62 NSCLC 99.8% | NCI-H460 lung 107% | HOP-92 NSCLC 95% | A549/ATCC NSCLC 126% | COLO 205 colon 115%

C[C@]12CC[C@@H]3c4ccc(OCC(=O)O)cc4CC[C@H]3[C@@H]1CCC2=O
inactive: NCI-H23 lung 94.2% | NCI-H226 lung 95.7% | NCI-H322M lung 98% | HOP-62 NSCLC 75% | NCI-H460 lung 101% | HOP-92 NSCLC 92.1% | A549/ATCC NSCLC 93.3% | 786-0 renal 102% | COLO 205 colon 105%

CC(C)(N)COS(=O)(=O)O
inactive: NCI-H23 lung 116% | NCI-H226 lung 104% | NCI-H322M lung 115% | HOP-62 NSCLC 98.3% | NCI-H460 lung 103% | HOP-92 NSCLC 87.6% | 786-0 renal 94.7% | COLO 205 colon 105%

CN(c1ccccc1)c1ncnc2c1ncn2C
inactive: NCI-H23 lung 101% | NCI-H226 lung 107% | NCI-H322M lung 115% | HOP-62 NSCLC 103% | NCI-H460 lung 101% | HOP-92 NSCLC 105% | A549/ATCC NSCLC 87.3% | 786-0 renal 106% | COLO 205 colon 105%

CC(O)COc1ccc(-c2ccccc2)cc1 (stereo not drawn)
inactive: NCI-H23 lung 108% | NCI-H226 lung 104% | NCI-H322M lung 112% | HOP-62 NSCLC 102% | NCI-H460 lung 99.2% | HOP-92 NSCLC 92.7% | A549/ATCC NSCLC 107% | COLO 205 colon 110%

COc1cc(/C=C/C(=O)c2ccccc2)cc(OC)c1OC
inactive: NCI-H23 lung 78.1% | NCI-H226 lung 98.7% | NCI-H322M lung 95.5% | HOP-62 NSCLC 104% | NCI-H460 lung 70.7% | HOP-92 NSCLC 76% | A549/ATCC NSCLC 89.4% | 786-0 renal 89% | COLO 205 colon 48%

CC(=O)OC(OC(C)=O)C1CCCO1 (stereo not drawn)
inactive: NCI-H23 lung 97.4% | NCI-H226 lung 103% | NCI-H322M lung 114% | HOP-62 NSCLC 99.2% | NCI-H460 lung 109% | HOP-92 NSCLC 94.1% | A549/ATCC NSCLC 101% | COLO 205 colon 105%

NNc1ccccc1C(=O)O
inactive: NCI-H23 lung 111% | NCI-H226 lung 96% | NCI-H322M lung 128% | HOP-62 NSCLC 104% | NCI-H460 lung 110% | HOP-92 NSCLC 98.1% | A549/ATCC NSCLC 109% | 786-0 renal 113% | COLO 205 colon 107%

CC1CC(O)CC(C)(C)C1 (stereo not drawn)
inactive: NCI-H23 lung 98.4% | NCI-H226 lung 106% | NCI-H322M lung 98.2% | HOP-62 NSCLC 97.9% | NCI-H460 lung 106% | HOP-92 NSCLC 96.5% | 786-0 renal 107% | COLO 205 colon 102%

Cc1ccc(C(=O)c2ccccc2)c(C)c1
inactive: NCI-H23 lung 99.6% | NCI-H226 lung 104% | NCI-H322M lung 105% | HOP-62 NSCLC 95% | NCI-H460 lung 110% | HOP-92 NSCLC 111% | A549/ATCC NSCLC 110% | COLO 205 colon 109%

OC(c1ccccn1)C(O)c1ccccn1 (stereo not drawn)
inactive: NCI-H23 lung 97.5% | NCI-H226 lung 110% | NCI-H322M lung 96.8% | HOP-62 NSCLC 104% | NCI-H460 lung 114% | HOP-92 NSCLC 98.9% | 786-0 renal 99.5% | COLO 205 colon 105%

CCCCCCCO
inactive: NCI-H23 lung 106% | NCI-H226 lung 94.7% | NCI-H322M lung 92.6% | HOP-62 NSCLC 98.8% | NCI-H460 lung 110% | HOP-92 NSCLC 88.7% | A549/ATCC NSCLC 102% | 786-0 renal 110% | COLO 205 colon 118%

Brc1cnc2ccccc2c1
inactive: NCI-H23 lung 103% | NCI-H226 lung 105% | NCI-H322M lung 106% | HOP-62 NSCLC 100% | NCI-H460 lung 109% | HOP-92 NSCLC 95.1% | A549/ATCC NSCLC 104% | 786-0 renal 109% | COLO 205 colon 100%

S=C1NCc2cncnc2N1
inactive: NCI-H23 lung 109% | NCI-H226 lung 101% | NCI-H322M lung 114% | HOP-62 NSCLC 93.5% | NCI-H460 lung 106% | HOP-92 NSCLC 95.6% | A549/ATCC NSCLC 98.2% | 786-0 renal 106% | COLO 205 colon 111%

Cc1ccc(O)c(C(=O)c2ccccc2)c1
inactive: NCI-H23 lung 98.4% | NCI-H226 lung 104% | NCI-H322M lung 138% | HOP-62 NSCLC 114% | NCI-H460 lung 113% | HOP-92 NSCLC 93.8% | A549/ATCC NSCLC 95.9% | 786-0 renal 111% | COLO 205 colon 113%

CCCCCCCCOC(=O)c1ccccn1
inactive: NCI-H23 lung 91.5% | NCI-H226 lung 104% | NCI-H322M lung 98.9% | HOP-62 NSCLC 93.5% | NCI-H460 lung 109% | HOP-92 NSCLC 107% | A549/ATCC NSCLC 107% | COLO 205 colon 106%

CC(C)OC(C(=O)O)c1ccccc1 (stereo not drawn)
inactive: NCI-H23 lung 101% | NCI-H226 lung 108% | NCI-H322M lung 117% | HOP-62 NSCLC 91.1% | NCI-H460 lung 109% | HOP-92 NSCLC 81.3% | A549/ATCC NSCLC 105% | COLO 205 colon 111%

COc1ncnc2c1cnn2C
inactive: NCI-H23 lung 106% | NCI-H226 lung 106% | NCI-H322M lung 116% | HOP-62 NSCLC 94.4% | NCI-H460 lung 106% | HOP-92 NSCLC 99.9% | A549/ATCC NSCLC 105% | COLO 205 colon 104%

Cc1cc(C)c(CC(=O)O)c(C)c1
inactive: NCI-H23 lung 100% | NCI-H226 lung 99.8% | NCI-H322M lung 100% | HOP-62 NSCLC 107% | NCI-H460 lung 105% | HOP-92 NSCLC 90.5% | A549/ATCC NSCLC 104% | COLO 205 colon 108%

C=CCNc1ccccc1
inactive: NCI-H23 lung 102% | NCI-H226 lung 103% | NCI-H322M lung 106% | HOP-62 NSCLC 86.9% | NCI-H460 lung 108% | HOP-92 NSCLC 88.5% | A549/ATCC NSCLC 101% | COLO 205 colon 112%
